Compound activity (PubChem)
DAX1 inh-1: DAX1 (NR0B1) inhibitors on StAR promoter, primary screen, cell-based, luminescence, SF-1 (NR5A1), full-length DAX-1; AID 652010, 2013; inhibition, % at 6.8 µM; 370,000 compounds, 1.1% hits; HEK293T StAR-luciferase reporter, SF-1/DAX-1 repression relief;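 active means inhibition above the mean over all tested compounds plus 3 SD, cut at about 3.6% in these data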;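 further: higher inhibition means more luminescence from relief of DAX-1 repression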
DAX1 inh-2: DAX1 (NR0B1) inhibitors, primary screen, cell-based, HEK293, Gal4-DAX1, luciferase luminescence | inhibition, % at 6.75 µM | Nuclear receptor subfamily 0 group B member 1 (Homo sapiens), P51843 | 340,000 compounds, 0.99% hits | HEK293 Gal4-DAX1 luciferase reporter | AID 504766, 2011;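 active means inhibition above the mean over all tested compounds plus 3 SD, cut at about 4.2% in these data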;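 further: inhibition shows as a rise in luminescence from relieved DAX1 repression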
Target sequence (P51843 207-470 limits assumed): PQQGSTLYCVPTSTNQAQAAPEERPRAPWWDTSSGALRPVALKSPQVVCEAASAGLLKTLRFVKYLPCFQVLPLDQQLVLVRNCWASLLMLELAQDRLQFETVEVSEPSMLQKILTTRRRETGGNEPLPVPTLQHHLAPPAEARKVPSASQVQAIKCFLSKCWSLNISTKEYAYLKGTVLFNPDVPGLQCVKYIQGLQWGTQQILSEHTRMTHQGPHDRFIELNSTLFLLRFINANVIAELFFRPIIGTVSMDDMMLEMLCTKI
ssDAF12 agonist: S. stercoralis DAF-12 nuclear receptor activators, primary screen, cell-based, luminescence, HEK293, GRIP1 co-expression, lit1-tk-luc; activation, % at 6.8 µM; HEK293 ssDAF-12/GRIP1 lit1-tk-luc reporter; % of 3 µM dafachronic acid response; AID 652126, 2013; Nuclear hormone receptor DAF-12 (Strongyloides stercoralis); 370,000 compounds, 1% hits;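 active means activation above the mean over all tested compounds plus 3 SD, cut at about 0.9% in these data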
hgDAF12 agonist: H. glycines DAF-12 receptor agonists, primary screen, cell-based, luminescence, HEK293, GAL4 fusion, UAS-luciferase | Nuclear hormone receptor DAF-12 (Heterodera glycines), GAL4 fusion | HEK293 GAL4-hgDAF12 UAS-luciferase reporter, agonist luminescence; normalized to butyrate control | activation, % at 6.8 µM | 370,000 compounds, 1.8% hits | AID 687014, 2013;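 active means activation above a cutoff set at the mean of all screened compounds plus 3 SD, cut at about 10% in these data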
SMARCA2 activ: SMARCA2 (BRM) function activators, primary screen, cell-based, luminescence, high throughput; 370,000 compounds, 1% hits; activation, % at 9.1 µM; MG213 cells, MMTV-luciferase reporter, dexamethasone, overnight; AID 652017, 2013; in the data active means activation above about 7.8%
hcDAF12 agonist: H. contortus DAF-12 nuclear receptor activators, primary screen, cell-based, luminescence, HEK293, lit1-tk-luc reporter; activation, % at 6.8 µM; 370,000 compounds, 1.4% hits; HEK293 hcDAF-12 lit1-tk-luc reporter; 0% DMSO, 100% Δ7-dafachronic acid; AID 652067, 2013;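 active means activation above the mean of all tested compounds plus 3 SD, cut at about 5.5% in these data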
SMARCA2 conf: SMARCA2 (BRM) function activators, confirmation, cell-based, luminescence, triplicate | MG213 cells, MMTV-luciferase with dexamethasone, overnight; MG213 cells expressing E1A, Rb sequestered; DMSO wells 0%, reference activator 100% | shares compounds with SMARCA2 activ | 3,500 compounds, 30% hits | activation, % at 9.1 µM;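 active means activation above its plate's cutoff, the mean activation of tested wells plus 3 SD, cut at about 7.9% in these data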
GAL4-VP16 Luc: GAL4-VP16 luciferase reporter activation, counter-screen for SMARCA2 (BRM) activator project, cell-based, pG5luc, luminescence, high throughput. shares compounds with SMARCA2 activ. AID 686939, 2013. 3,500 compounds, 41% hits. activation, % at 9.1 µM. HEK293 GAL4-VP16 pG5luc reporter; scaled: DMSO wells 0%, SAHA wells 100%;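 active means activation above the solvent-only control well mean plus 3 SD, averaged across control plates, cut at about 5.2% in these data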
Numbers stand for hits; . = inactive; / = no result shown. Rows were chosen to be rich in hits. Some 4.8% of all compounds tested hit in one or more screens of this group.

SMILES	DAX1 inh-1	DAX1 inh-2	ssDAF12 agonist	hgDAF12 agonist	SMARCA2 activ	hcDAF12 agonist	SMARCA2 conf	GAL4-VP16 Luc
COc1ccc(NC(=O)c2cc(-c3ccco3)on2)c(OC)c1	.	.	.	.	.	.	/	/
COc1ccc(-c2sc3ccccc3c2-c2ccc(O)cc2)cc1	.	.	.	.	.	.	/	/
CCOC(=O)c1sc(Nc2ccccc2Cl)nc1C	.	.	.	.	.	.	/	/
COC(=O)Nc1nnc(-c2ccc(OC)cc2)s1	.	.	.	13	8.1	.	.	5.2
O=C(COc1ccccc1Br)NCc1ccco1	.	.	.	.	13	.	.	.
COc1cc(C)ccc1OCc1cc(C(=O)N2CCN(C)C[C@@H]2c2ccccc2)no1	.	.	.	.	8.7	.	.	.
Cc1ccc(-n2c(Cc3cccn3C)nnc2SCC(=O)NCc2ccco2)cc1	.	.	.	.	.	.	/	/
CC(C)c1ccc(C(=O)NN2C(=O)C3CCCCC3C2=O)cc1 (configuration not stated)	3.8	.	.	11	13	.	9.3	8.5
O=C(Nc1ccc(F)c(Cl)c1)N1CCCC1	.	.	.	.	.	.	/	/
CCCCN1C(=O)N2Cc3ccccc3C2CS1(=O)=O (configuration not stated)	.	/	.	.	.	.	/	/
CCOC(=O)CC[C@@]1(C(=O)OCC)C[C@@H](CC(=O)NCCCN2CCCC2=O)C(=O)N2CCCC=C21	.	/	.	.	.	.	/	/
COC(=O)c1ccc(N/C=C\C(=O)c2ccc3c(c2)OCO3)cc1	.	.	.	.	.	.	/	/
COc1ccc2c(c1)CC/C(=C\c1ccc(C)o1)C2=O	.	4.9	.	.	11	.	18	14
Cc1ccc(NC(=O)CCC(=O)c2cccs2)c(O)c1	.	.	.	.	10	.	.	.
Cn1sccc1=O	.	.	.	.	9.4	.	16.6	.
Cc1ccccc1NC(=O)NC(N)=O	.	.	.	.	.	.	/	/
CCc1sc(C(=O)NCc2ccco2)cc1C	.	.	.	.	11	.	.	.
COc1ccc(N=Cc2ccccc2O)cc1	.	.	.	.	.	.	/	/
COc1ccc(-c2nnc(SCC(=O)Nc3ccc(S(=O)(=O)Nc4cc(C)nc(C)n4)cc3)n2-c2ccc(OC)cc2)cc1	.	/	.	.	10	.	.	.
O=C(c1ccncc1F)N1CCC(n2nnc3ncccc32)CC1	.	/	.	.	8.1	.	.	.
Cc1ccc(N/C=C(\C2OC(=O)c3ccccc32)[N+](=O)[O-])c(C)c1 (configuration not stated)	.	/	.	.	.	.	/	/
CSCCC(c1nc2ccccc2[nH]1)n1c(/C=C/c2ccc(Cl)cc2)nc2ccccc21 (configuration not stated)	.	/	.	.	.	.	/	/
CSc1ccccc1NC(=O)c1ccccc1	.	.	.	.	.	.	/	/
Cc1ccc(-c2c(C(=O)NCC(C)C)oc(=O)c3ccccc23)cc1	.	/	.	.	.	.	/	/
CC(NC(=O)Nc1ccc(Cl)cc1)c1ccc2c(c1)OCO2 (configuration not stated)	.	.	.	.	.	.	/	/
SMILES	DAX1 inh-1	DAX1 inh-2	ssDAF12 agonist	hgDAF12 agonist	SMARCA2 activ	hcDAF12 agonist	SMARCA2 conf	GAL4-VP16 Luc
CCOC(=O)[C@]12CCCCC/C=C\1N(CCc1ccc(Cl)cc1)C(=O)[C@H]2CC(=O)N1CCN(C(=O)c2ccco2)CC1	.	/	.	.	.	.	/	/
Cc1c(C(=O)OCC(=O)N2CCC(C)CC2)oc2ccccc12	.	.	.	.	9.2	.	.	.
CCOC(=O)c1cccc(-c2c(-c3ccccc3)ncc3cc(OC)c(OC)cc23)c1	.	.	.	.	12	.	11	5.8
CCCCNC(=O)C[C@H]1C(=O)N(CCCOC)C2=CCCCC[C@]21C(=O)OC	.	/	.	.	.	.	/	/
CC1=NN(c2ccccc2)C(=O)C1C(=O)c1ccccc1 (configuration not stated)	.	.	.	.	.	.	/	/
CCOC(=O)N1CCN(C(=O)C[C@H]2C[C@@]3(C(=O)OC)C(=C[C@H](C(C)C)O[C@@H]3C3CC3)N(Cc3ccc(Cl)cc3Cl)C2=O)CC1	.	/	.	.	.	.	/	/
CC1(c2nnnn2-c2ccc(F)cc2)CCCC(=O)N1CCc1c[nH]c2ccccc12 (configuration not stated)	.	/	.	.	.	.	/	/
S=C(Nc1ccccc1Cl)OCCN1CCCC12CCC(c1ccccc1)CC2 (configuration not stated)	/	/	.	.	/	.	/	/
COc1ccc(-c2cc(=O)n(CCC#N)[nH]2)cc1	.	.	.	.	13	.	.	.
CCCCN1C(=O)N(c2nnc(C(C)(C)C)s2)C(O)C1c1ccc(C)cc1 (configuration not stated)	.	.	.	.	10.4	.	.	.
O=C1OC(/C(=C\Nc2cc(Cl)ccc2O)[N+](=O)[O-])c2ccccc21 (configuration not stated)	.	.	.	.	33.2	.	.	.
O=S(=O)(c1ccc(C(F)(F)F)cc1)N1CCCc2nc(-c3ccccc3)ccc21	.	/	.	.	.	.	/	/
O=C(Nc1ccccc1)Nc1nc2ncccn2c1-c1ccc(F)cc1	.	/	.	.	14	.	.	.
CC(C)(C)n1ncc2c(=O)n(CC(=O)Nc3ccc(Cl)cc3)cnc21	.	.	.	.	.	.	/	/
O=C(N[C@@H]1CC[C@H]2SC[C@H](C(=O)O)N2C1=O)OCC1c2ccccc2-c2ccccc21	.	/	.	.	.	.	/	/
O=C(N/N=C/c1sc(N2CCCCC2)nc1-c1cccs1)C1CC1	.	.	.	.	.	.	/	/
